Measurements reported in the supplement of paper PMC13380429.

Tested on: Vero E6 infected with SARS-CoV-2
Assay: inhibition of SARS-CoV-2 cytopathic effect; higher = more antiviral protection, active = above 15
Conditions: 48 h

Measured: inhibition of SARS-CoV-2 cytopathic effect

CCN(CC)C(=O)Nc1ccc(OCC(O)CNC(C)(C)C)c(C(C)=O)c1 (stereo not given) [celiprolol]
inactive: 1 nM -3.29% | 8.33 nM 0.91% | 100 nM -0.73% | 833.33 nM -0.15% | 10000 nM -0.87%

CC(/C=C/C(=O)NO)=C\[C@@H](C)C(=O)c1ccc(N(C)C)cc1 [trichostatin-a]
inactive: 1 nM -3.04% | 8.33 nM -7.12% | 100 nM -16% | 833.33 nM -31% | 10000 nM -31.1%

O=C(O)c1cc(-c2ccc(F)cc2F)ccc1O [diflunisal]
inactive: 1 nM 1.75% | 8.33 nM -3.3% | 100 nM 2.12% | 833.33 nM 1.36% | 10000 nM 0.19%

CC(C)[N+](C)(CCC(C(N)=O)(c1ccccc1)c1ccccc1)C(C)C [isopropamide-iodide]
inactive: 1 nM 1.15% | 8.33 nM 1.26% | 100 nM 2.29% | 833.33 nM 1.52% | 10000 nM 1.2%

CC[C@]12CCCN3CCc4c(n(c5ccccc45)C(=O)C1)[C@@H]32 [vinburnine]
inactive: 1 nM -4.83% | 8.33 nM -3.72% | 100 nM -1.1% | 833.33 nM 0.35% | 10000 nM -0.52%

O=C(OCC(O)CO)c1ccccc1Nc1ccnc2c(C(F)(F)F)cccc12 (stereo not given) [floctafenine]
inactive: 1 nM 0.71% | 8.33 nM 6.76% | 100 nM 1.82% | 833.33 nM 3.08% | 10000 nM 3.04%

C[S+](C)CC[C@H](N)C(=O)O [cabagin]
inactive: 1 nM -1.01% | 8.33 nM -0.84% | 100 nM -0.11% | 833.33 nM 0.92% | 10000 nM 0.96%
